# The campaign covered roughly 57,000 sequences. About 3,200 (5.6%) were called active. No stated cut-off is given here; in the data, active = GI50 up to about 1.1 µM and inactive = higher. These entries were drawn from the full list. Potency and affinity values are given separately.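 Each compound was tested at five concentrations against cells in 96-well plates for 48 hours. GI50 is the concentration that inhibits growth by half.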
# Tested on: SF-268
# Experiment: NCI tumour cell line growth inhibition, 48 h
row,Substance,GI50 [µM]
1,"[Bis(aminomethyl)ethylmethylsilane]tetrachloroplatinum(IV), CHEMBL2146192",2.43
2,"[Bis(aminomethyl)tetramethylenesilane]tetrachloropaltinum(IV), CHEMBL2146189",3.52
3,"[Bis(aminomethyl)dimethylsilane]tetrachloroplatinum(IV), CHEMBL2146190",2.74
4,"[Bis(aminomethyl)diethylsilane]tetrachloroplatinum(IV), CHEMBL2146203",1.57
5,"[Bis(aminomethyl)tetramethylenesilane]dichloropaltinum(II), CHEMBL2146205",21.8
6,"[Bis(aminomethyl)dimethylsilane]dichloroplatinum (II), CHEMBL2146201",8.81
7,"cis-Bis[[(trimethylsilyl)methyl]amino]tetrachloroplatinum(IV), CHEMBL2146191",13.6
8,"mu-(1,7-nanodiamine-N,N')bis-(cis-aminedichloroplatimum (II)), CHEMBL2146215",8.97
9,"CISPLATIN, CHEMBL11359",0.745
10,"[Bis(aminomethyl)pentamethylenesilane]dichloropaltinum(II), CHEMBL2146202",3.46
11,"[Bis(aminomethyl)pentamethylenesilane]tetrachloropaltinum(IV), CHEMBL2146204",3.59

# Reference: ChEMBL document CHEMBL1201862, “PubChem BioAssay data set” (2004)
